Hits are enriched below; roughly 4.3% of the tested compounds scored in any of these assays.
FAS-TE inh = inhibitors of human fatty acid synthase thioesterase domain. P49327. recombinant FAS-TE, OMFH fluorogenic substrate, fluorescence endpoint. inhibition, % at 15 µM. hit rate 0.67% among 360,000;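 active means compounds whose normalised, plate-corrected inhibition of enzyme fluorescence in the single-dose primary screen is 50% or more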
ADAM10 inh = inhibits human ADAM10. recombinant ADAM10, EDANS/DABCYL FRET peptide cleavage, 3 h. AID 720582. inhibition, % at 7 µM. O14672. hit rate 0.62% among 370,000;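 active means inhibition above a per-campaign cutoff equal to the mean of compounds falling between control-based bounds plus 3 SD, cut at about 20% in these data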
HGIII-sPLA2 inh = Blocks human group III sPLA2 activity | inhibition, % at 12.2 µM | hit rate 0.56% among 370,000 | Q9NZ20 | QFRET BODIPY PC-A2 liposome hydrolysis, fluorescence;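 active means inhibition above mean plus 3 SD of compounds lying within the high and low control bounds, cut at about 19% in these data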
Target sequence (Q9NZ20 whole entry, looked up): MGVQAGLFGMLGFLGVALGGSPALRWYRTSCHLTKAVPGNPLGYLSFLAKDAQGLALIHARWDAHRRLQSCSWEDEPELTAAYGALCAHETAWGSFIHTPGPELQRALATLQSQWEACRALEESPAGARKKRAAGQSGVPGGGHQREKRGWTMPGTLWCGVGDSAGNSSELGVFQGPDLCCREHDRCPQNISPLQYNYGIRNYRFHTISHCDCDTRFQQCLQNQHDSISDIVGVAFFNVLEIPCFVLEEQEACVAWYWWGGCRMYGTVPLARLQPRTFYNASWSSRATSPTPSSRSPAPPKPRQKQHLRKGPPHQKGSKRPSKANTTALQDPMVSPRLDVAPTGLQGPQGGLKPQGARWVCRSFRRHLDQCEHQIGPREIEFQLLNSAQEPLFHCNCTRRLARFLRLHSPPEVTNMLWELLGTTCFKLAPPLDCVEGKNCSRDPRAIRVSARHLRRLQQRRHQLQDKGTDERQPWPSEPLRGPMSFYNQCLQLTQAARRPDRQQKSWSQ
ADAM17 inh = inhibitors of human ADAM17 | inhibition, % at 6.95 µM | recombinant ADAM17, EDANS/DABCYL FRET peptide cleavage | hit rate 0.83% among 370,000;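 active means inhibition above the mean of compounds lying between control limits plus 3 SD, set per campaign, cut at about 8.5% in these data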
NR3A LBD binder = NR3A (human) ligand-binding domain modulation; Tm shift relative to glycine control, % at 25 µM; NR3A LBD differential scanning fluorimetry, Tm shift; 0% = protein alone, 100% = glycine-bound protein; hit rate 2.5% among 340,000;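 active means melting temperature shift of at least 10% of the positive control shift, at one fixed dose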
FAS-TE inh conf = FAS thioesterase (human) inhibition, confirmation; shares compounds with FAS-TE inh; recombinant FAS-TE, OMFH fluorogenic substrate, fluorescence; inhibition, % at 15 µM; hit rate 45% among 2,300; AID 624325;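 active means compounds inhibiting the enzyme by at least 50% at 15 µM in any one of the replicates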
Numbers stand for hits; i = inactive; nt = not tested or not shown.

SMILES	FAS-TE inh	ADAM10 inh	HGIII-sPLA2 inh	ADAM17 inh	NR3A LBD binder	FAS-TE inh conf
COc1ccccc1NS(=O)(=O)c1ccc(NN=C2CCCC2)c([N+](=O)[O-])c1	i	i	i	i	i	nt
CC(C)NC(=O)Nc1ccc2c(c1)C(=O)N([C@H](C)CO)C[C@H](C)[C@@H](CN(C)S(=O)(=O)c1cccs1)O2	i	i	i	i	i	nt
Nc1ccc(-c2nc3ccccc3[nH]2)cc1	i	i	i	i	i	nt
Cn1cccc1[C@]1(O)C(=O)Nc2ccc(F)cc21	nt	i	i	i	nt	nt
COc1ccc([N+](=O)[O-])cc1NC(=O)c1cn(-c2ccc(Cl)cc2)c(=O)c2ccccc12	91.1	i	i	i	i	i
CC1CCCCN1C(=O)COC(=O)c1cc([N+](=O)[O-])ccc1N1CCOCC1 (configuration not stated)	54	i	i	i	i	57
COc1cccc(Nc2nc(-c3cccs3)nc3ccccc23)c1	51	i	i	i	21	i
O=C(N=Nc1c(O)[nH]c2ccc([N+](=O)[O-])cc12)c1ccccc1Cl	i	i	i	i	i	nt
COc1cc(/C=N/Nc2nnc3c(n2)[nH]c2ccccc23)ccc1O	i	i	i	i	i	nt
CCS(=O)(=O)c1ccc(-c2csc(-c3ccccc3)n2)c(Cl)c1Cl	83.5	i	i	i	i	70.6
CC(CCN1CCC(C(O)(c2ccccc2)c2ccccc2)CC1)Oc1cc(F)cc(F)c1 (configuration not stated)	nt	i	i	i	nt	nt
COc1ccc(-c2nnc(SC)nc2-c2ccc(OC)c([N+](=O)[O-])c2)cc1[N+](=O)[O-]	69.2	i	i	i	i	i
O=C(N=Nc1c(O)[nH]c2c(Cl)cc(Cl)cc12)c1ccccc1O	nt	i	i	i	nt	nt
O=S(=O)(c1ccccc1)c1nnn2c1nc(NC1CCN(Cc3ccccc3)CC1)c1cc(Cl)ccc12	80	i	i	i	i	i
CC(=O)N(C1CC(C)C(C#N)(C#N)C1(C#N)C#N)N(C)C (configuration not stated)	54	i	i	i	i	63
C#CCNC(=O)C[C@H]1C[C@@]2(C(=O)OC)C(=C[C@H](C3CCCC3)O[C@@H]2C)N(CCC2=CCCCC2)C1=O	nt	i	i	i	nt	nt
CN(C(=O)COC(=O)c1cc([N+](=O)[O-])ccc1Cl)c1ccccc1	52	i	i	i	i	62
COC(=O)c1c(NC(C)=O)sc2c1CCCC2	i	i	i	i	i	nt
Cn1c(SCC(=O)NCCN2CCCCC2)nc2cccnc21	nt	i	i	i	nt	nt
CC(C)CCSc1nc(N)c(C#N)cc1C#N	64.8	i	i	i	i	i
CC(=O)NNc1nc(-c2ccccc2)cs1	69.6	i	i	i	i	54.8
CN(N=Cc1ccc([N+](=O)[O-])cc1)c1ccccn1	50	i	i	i	nt	i
COc1ccc([C@@H]2[C@@H]3C(=O)N(C(C)(C)C)C(=O)[C@@H]3[C@]3(Cc4ccc(Cl)cc4)C(=O)N(c4ccc(C)cc4)C(=O)N23)cc1	91.6	i	i	i	i	i
Cc1ccc(/C=N\NC(=O)CN2CCN(S(=O)(=O)c3ccc(Br)cc3)CC2)s1	nt	i	i	i	nt	nt
Cc1cccc(NC(=O)CNC(=O)[C@H](CCc2ccccc2)NC(=O)[C@H]2O[C@@H](n3cnc4c(N)ncnc43)[C@H](O)[C@@H]2O)c1C	nt	i	i	i	nt	nt
SMILES	FAS-TE inh	ADAM10 inh	HGIII-sPLA2 inh	ADAM17 inh	NR3A LBD binder	FAS-TE inh conf
COc1ccc(N(CC(=O)N/N=C/c2ccc(OC3CSC3)cc2)S(=O)(=O)c2ccccc2)cc1	50.2	i	i	i	16.1	i
CC(C)(C)N1C(=O)[C@H]2[C@@H](c3ccc(Br)cc3)N3C(=O)N(c4ccccc4)C(=O)[C@@]3(Cc3ccccc3)[C@H]2C1=O	87.0	i	i	i	i	i
CC1CCN(C(=O)c2[nH]cnc2C(=O)Nc2ccc(Cl)cc2)CC1	53.7	i	i	i	i	i
COC(=O)c1sccc1NC(=S)Nc1ccccc1	i	i	i	i	i	nt
Cc1c(C(=O)Nc2ccc(-c3nnc4n3CCCCC4)cc2)oc2c1ccc1ccccc12	78	i	i	i	i	i
COc1ccc(OC)c(/C=C2\N=C(c3ccccc3)OC2=O)c1	60.8	i	i	i	i	i
COC(=O)[C@]1(Cc2ccccc2)N[C@H](c2ccc(-c3ccc(F)cc3)cc2)[C@@H]2C(=O)N(C)C(=O)[C@@H]21	85	i	i	i	i	i
CC(=O)NCC1COc2ccccc2O1 (configuration not stated)	i	i	i	i	i	nt
COc1ccc2[nH]c3c(c2c1)CCN1C(=O)C(CC(=O)NCCC2=CCCCC2)C[C@H](C(=O)N2CCOCC2)[C@@]31CCC1CCCC1 (some centres not stated)	67	i	i	i	i	69
O=C(Nc1ccc2c(c1)OCO2)N1CCN(S(=O)(=O)c2ccc(Cl)cc2)CC1	i	i	i	i	i	nt
COc1ccc2[nH]c3c(c2c1)CCN1C(=O)C(CC(=O)NCC24CC5CC(CC(C5)C2)C4)C[C@H](C(=O)N2CCOCC2)[C@@]31CCC1CCCC1 (some centres not stated)	80	i	i	i	i	i
CCCCC(=O)Oc1ccccc1C1SCc2cc(C)c(C)cc2CS1	i	i	i	i	i	nt
COc1cccc(NC(=O)C2CCCN2C(=O)NC2CCC(C)CC2)c1 (configuration not stated)	nt	i	i	i	nt	nt
Cn1cc(C(=O)Nc2ccc(F)c(Cl)c2)cn1	i	i	i	i	i	nt
CC1CCCN(S(=O)(=O)c2ccc(NC(=O)Cc3ccc(S(=O)(=O)N4CCOCC4)s3)cc2)C1 (configuration not stated)	61	i	i	i	i	28
COc1ccc([N+](=O)[O-])cc1NC(=O)C(C)NNC(=O)c1cccc([N+](=O)[O-])c1 (configuration not stated)	56.2	i	i	i	i	52.6
O=C(Nc1cc(S(=O)(=O)N2CCOCC2)ccc1O)c1ccc(S(=O)(=O)N2CCCCC2)cc1	i	i	i	i	i	nt
CC(C)(C)OC(=O)NCCc1onc(-c2cccc([N+](=O)[O-])c2)c1C(=O)O	81	i	i	i	nt	87
CC1=C(O)C(=O)C(c2c(C)cc(C)c(Br)c2C)=C(O)C1=O	68	i	i	i	nt	78
O=C1c2ccc(-c3ccc(Cl)c(C(F)(F)F)c3)cc2S(=O)(=O)c2cccc(C(=O)N3CCN(c4ncc(Br)cn4)CC3)c21	69	i	i	i	i	i

Compound activity from PubChem BioAssay.
